DT40 TDP1 CPT = DT40-hTDP1 cell growth loss with CPT; chicken DT40 Tdp1-/-;hTDP1 cells + 20 nM CPT, ATP luminescence, 48 h; Potency, µM (doses to about 46.2 µM), actives largely listed as inhibitors; hit rate 12% among 420,000; AID 686979; also: nearly all actives have a fitted effect of over 55% in size
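Chicken DT40 Tdp1-/- cells complemented with human TDP1, 400 cells/well, exposed to compounds plus 20 nM camptothecin for at least 48 h at 37 C; viability read as ATP content by CellTiter-Glo luminescence.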
KB-V1 cytotox = kills drug-selected multidrug resistant KB-V1 cells; KB-V1 MDR cells viability, CellTiter-Glo, 72 h; Potency, µM (series often up to 46.1 µM), actives largely listed as cytotoxic; hit rate 3.4% among 400,000; also: nearly all actives have a fitted effect of over 60% in size
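KB-V1, DMEM (no phenol red) + 10% FBS; cpd pin-transferred, titration series; 72 h, 37 degrees C; CellTiter-Glo, luminescence. Data normalized, curve-fit.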
TDP1 cell noCPT = qHTS for Inhibitors of human tyrosyl-DNA phosphodiesterase 1 (TDP1): qHTS in cells in absence of CPT. DT40 Tdp1-/- hTDP1 cells, no CPT, ATP luminescence, 48 h. Potency, µM (highest dose often 46.2 µM), actives largely listed as inhibitors. hit rate 15% among 420,000. AID 686978, 2013; also: nearly all actives have a fitted effect of over 55% in size
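Readout: luminescence from CellTiter-Glo after 30 min in the dark at RT. Cells: DT40 Tdp1-/- with stable hTDP1, 400/well. Exposure: compounds alone, ≥48 hr, 37 °C.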
HT1080 IDH1KD tx = HT-1080 IDH1 knockdown cell toxicity (counter line); Potency, µM (series often up to 46.1 µM), hits mostly cytotoxic; hit rate 2% among 360,000; AID 686971; HT-1080 IDH1 knockdown viability, ATP luminescence, 48 h
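HT-1080-IDH1KD cells (IDH1 knocked down), 750/well in RPMI with 5% FBS, treated with compound 48 h at 37 degrees C. Viability by CellTiter-Glo luminescence, normalised to DMSO and no-cell wells; concentration-response curves classed.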
KB-3-1 tox = kills parental KB-3-1 adenocarcinoma cells. KB-3-1 viability, CellTiter-Glo ATP luminescence, 72 h. Potency, µM (doses to about 46.1 µM), most hits filed as cytotoxic. hit rate 1.4% among 400,000; also: nearly all actives have a fitted effect of over 60% in size
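Cytotoxicity measured as CellTiter-Glo luminescence after 72 h at 37 C. Compound titrations were pinned onto drug-naive KB-3-1 parental adenocarcinoma cells grown in DMEM with 10% FBS, and normalized data fitted to concentration-response curves.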
HT1080-NT tox = kills 2HG-producing HT-1080-NT fibrosarcoma cells; HT-1080-NT fibrosarcoma viability, CellTiter-Glo ATP luminescence, 48 h; Potency, µM (highest dose often 46.1 µM), usual class: cytotoxic; hit rate 1.6% among 360,000;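 also: NT is the 2HG producing partner of a matched IDH1 knockdown line; nearly all actives have a fitted effect of over 55% in size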
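Fibrosarcoma NT cells, 750 per well in 5% FBS RPMI, were exposed to compound for 48 hours. Viability: CellTiter-Glo luminescence.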
A number is an active result; – = inactive; ? = inconclusive; · = not tested or not shown; [ ] = remark or other dose. This is a sample that favours compounds with a hit; in the whole collection about 19% have one here. Calls follow the shape of the dose curve; as a rule, active = well fitted curve in the direction sought with a large enough effect; inconclusive = small, poorly fitted or top-dose-only effect, or another doubt; inactive = no such curve, though single readings can be large; an effect the other way counts as inactive or inconclusive.

SMILES	DT40 TDP1 CPT	KB-V1 cytotox	TDP1 cell noCPT	HT1080 IDH1KD tx	KB-3-1 tox	HT1080-NT tox
CCOc1ccccc1OCCCNCc1ccco1	–	–	?	–	–	–
O=C(N/N=C/c1ccco1)c1ccc(NC(=O)c2ccc(Cl)cc2)cc1	–	–	–	–	–	–
Cc1ccc2c(c1)nnn2C1CCN(CC(=O)N(c2ccccc2)c2ccccc2)CC1	13µM	9.2µM	13µM	–	?	–
O=C(c1ccc(Cn2cnnn2)cc1)N1CCCC(Nc2ccc(F)c(F)c2)C1 (stereo not drawn)	–	–	–	–	–	–
O=C(Nc1ccccc1)c1ccc(Nc2c([N+](=O)[O-])cc([N+](=O)[O-])c3ccccc23)cc1	7.31µM	–	10.3µM	–	?	–
C[C@H]1NCc2cc(-c3ccc4c(=O)c(C(=O)O)cn(C5CC5)c4c3OC(F)F)ccc21	–	·	–	·	·	·
Cc1cnc(SCC2CCCO2)nc1C1CCCN(C(=O)C2=NNC(=O)CC2)C1 (stereo not drawn)	–	·	–	·	·	·
C[C@H]1CCCCO[C@H](CN(C)S(=O)(=O)c2cn(C)cn2)[C@@H](C)CN([C@@H](C)CO)C(=O)c2cc(NS(=O)(=O)c3ccccc3)ccc2O1	–	?	–	–	–	–
Cc1ccc(N2CC(C(=O)Nc3ccccc3OC(F)F)CC2=O)cc1 (stereo not drawn)	?	–	–	–	–	–[9.24 µM]
CCOc1ccccc1NC(=O)COC(=O)C(Cc1ccccc1)NC(=O)c1ccco1 (stereo not drawn)	–	–	–	–	–	–
Cc1c(C(=O)Nc2ccc3c(c2)CCC3)cccc1[N+](=O)[O-]	–	–	?	–	–	–
C=C(C)C(=O)Nc1ccc2c(c1)OCCOCCOCCO2	–	?	–	–	–	–
COC[C@H]1CCCN1c1ccc2c(c1)O[C@H](COCc1ccccc1)CN([C@H](C)c1ccccc1)S2(=O)=O	?	?	18µM	–	–	–
C#CCOCCOCCOCCNc1nc(N2CCN(C(=O)CCCCCCCCCCNC(=O)[C@@H](CCSC)n3cc(CCO)nn3)CC2)nc(N2CCN(C(=O)CCCCCCCCCCNC(=O)[C@H](CCCN=C(N)N)n3cc(C[C@@H](C)CC)nn3)CC2)n1	25.9µM	?	?	?	–	?
Cc1cccc(C(=O)N2CCC(=O)N(C(COCc3ccc(Cl)cc3)Cc3ccccc3)CC2)c1 (stereo not drawn)	20.6µM	?	20.6µM	–	?	–
CCc1ccc2nc(N(CCCN(C)C)C(=O)c3ccc(S(=O)(=O)N4CCCC4)cc3)sc2c1	?	–	?	–	–	–
COCCn1c(=O)cnc2cnc(Oc3cccc(Cl)c3)nc21	–	·	–	·	·	·
Cc1ccc(CNc2nc(C)c(-c3ccn(CCN4CCOCC4)n3)s2)o1	–[9.04 µM]	·	–	·	·	·
COc1ccccc1C(=O)NCCn1cc(SCC(=O)Nc2cc(C)on2)c2ccccc21	–	8.2µM	?	–	–	–
COC(=O)c1ccc2nc(-c3ccccc3)c(Cc3cccc(F)c3)n2c1	?	?	?	–	–	–
COc1ccc(C(=O)Nc2c(C)ccc3nsnc23)cc1[N+](=O)[O-]	–	14.6µM	–	–	–	–
COc1ccc(-n2c(-c3ccco3)nc3c(cnn3-c3ccc(C)cc3)c2=O)cc1	12µM	?	12µM	–	?	–
CN(C)c1ncc(C(=O)NCc2ccccc2Cl)cn1	–	–	–	·	–	·
Cc1ccc(O)c(NC(=O)c2cc3nc4c(c(C(F)(F)F)n3n2)CCc2ccccc2-4)c1	?	–	23µM	–	–	–
O=C(c1ccc(Cl)c(Cl)c1)N1CCC(=O)N([C@H](COCc2ccc(Cl)cc2)Cc2ccccc2)CC1	?	20.6µM	23.1µM	25.9µM	?	?
Cc1cc(C)c(S(=O)(=O)Nc2cc(C)on2)c(C)c1	–	?	–	–	–	–
Cc1ccccc1C(=O)Nc1cccc(-c2ccc3nncn3n2)c1	23µM	–	21µM	–	–	–

Screening results deposited in PubChem BioAssay by National Center for Advancing Translational Sciences (NCATS).
